# “And” between values parts separate entries of the source, which are not always exact repeats. Identical values can stand only once. Records with an inconclusive call do not appear. The source made the active and inactive calls. Rule as the data show it, unless noted: active = inhibition above about 80%; inactive = the rest.
# Experiments:
# [1] = reducers of polyQ inclusions in PC12 cells, cell-based, NGF-treated PC12, GFPQ80 (AID 1614); conditions: PC12 NGF-treated GFP-polyQ80 inclusion reduction;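 also: lower means fewer inclusions and 0 means no inclusions at all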
# [2] = hESC survival regulators, cell-based (AID 493140; call rule not given here;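 also: cells exposed to compounds for four days before counting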); conditions: human embryonic stem cell survival screen; stronger effect = higher value
# [3] = tested on: Hepatitis C virus NS3 helicase; test: HCV NS3 helicase inhibitors, primary screen, biochemical, fluorescence polarization, LOPAC1280 library (AID 687035; in the data active = inhibition above about 37%); conditions: Purified HCV NS3 helicase, Cy5-dT15 ssDNA binding fluorescence polarization; stronger effect = higher value; concentration not given here
# [4] = Cy5 fluorescence quenching or enhancement artefacts, artefact control for HCV NS3 helicase inhibitor project, biochemical, LOPAC1280 (AID 687037; call rule not given here); conditions: Cy5-DNA-NS3h complex fluorescence interference counterscreen
# [5] = growth inhibition of DIPG glioma cells, dose response, cell-based, SU-DIPG-XVII, MIPE5.0, CellTiter-Glo, qHTS (AID 1347060; cut-off not given, nearly all actives have AC50 up to about 26 µM); conditions: SU-DIPG-XVII viability, CellTiter-Glo ATP luminescence
# [6] = growth inhibition of DIPG glioma cells, dose response, cell-based, SU-DIPG-XIII, MIPE4.0, CellTiter-Glo, qHTS (AID 1347061; cut-off not given, nearly all actives have AC50 up to about 37 µM;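 also: cells exposed to compound for 48 hours before readout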); conditions: SU-DIPG-XIII viability, CellTiter-Glo ATP luminescence
# [7] = growth inhibition of DIPG glioma cells, dose response, cell-based, JHH-DIPG-1, MIPE4.0, CellTiter-Glo, qHTS (AID 1347062; cut-off not given, nearly all actives have AC50 up to about 27 µM); conditions: JHH-DIPG-1 viability, CellTiter-Glo ATP luminescence
# [8] = viability loss in pontine glioma line – cell-based, SU-DIPG-XXV, MIPE5.0, CellTiter-Glo, qHTS, dose response (AID 1347065; cut-off not given, nearly all actives have AC50 up to about 26 µM;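 also: cells exposed to compound for 48 hours before ATP readout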); conditions: CellTiter-Glo ATP luminescence
# [9] = SU-DIPG-VI glioma cell viability, MIPE4.0 library, CellTiter-Glo luminescence, qHTS (AID 1347066; cut-off not given, nearly all actives have AC50 up to about 30 µM;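 also: cells exposed to compound for 48 hours before readout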); conditions: CellTiter-Glo ATP luminescence
# [10] = JHH-DIPG-1 glioma cell viability, MIPE5.0 library, CellTiter-Glo luminescence, qHTS (AID 1347067; cut-off not given, nearly all actives have AC50 up to about 26 µM;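 also: cells exposed to compound for 48 hours before readout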); conditions: JHH-DIPG-1 glioma viability, CellTiter-Glo ATP luminescence
# [11] = SU-DIPG-XXV glioma cell viability, MIPE5.0 library, qHTS (AID 1347068; cut-off not given, nearly all actives have IC50 up to about 30 µM)
# [12] = phospholipid biosynthesis inhibitors in animal cells, primary screen, cell-based, LOPAC library, screen 4 (AID 1347384; call rule not given here); conditions: phospholipid biosynthesis inhibition screen, at 10 µM
# [13] = HDN33 neuroblastoma growth inhibition, cell-based, chromothripsis tumors, cisplatin or BGB combos (AID 1671450); conditions: HDN33 neuroblastoma cells, stronger effect = higher value;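 also: cells exposed to compound for four days; 0% = vehicle DMSO and 100% = cell killing by high DMSO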
# [14] = LFS_MB_1R medulloblastoma cell growth inhibition, synergistic combos for chromothripsis tumors, cisplatin or BGB combos (AID 1671452); conditions: LFS_MB_1R medulloblastoma cells, stronger effect = higher value;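 also: cells exposed for 96 hours before readout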
# [15] = HTB85 osteosarcoma cell growth inhibition, synergistic combos for chromothripsis tumors, BGB or cisplatin IC20 combos (AID 1671453); conditions: HTB85 osteosarcoma cells, drug combinations, stronger effect = higher value;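 also: cells exposed for 96 hours before readout; 0% = vehicle DMSO and 100% = high DMSO killing control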
# [16] = MDA-MB-436 breast carcinoma cell growth inhibition, synergistic combos for chromothripsis tumors, BGB or cisplatin combos (AID 1671458; call rule not given here;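 also: cells exposed for 96 hours; 0% = vehicle DMSO and 100% = killing by high DMSO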); conditions: MDA-MB-436 breast carcinoma growth inhibition, drug combinations, stronger effect = higher value
# [17] = growth inhibition of BT084 medulloblastoma cells, cell-based, ICGC_MB145, cisplatin and BGB IC40 combos (AID 1671461); conditions: drug combinations, stronger effect = higher value;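 also: cells exposed to drugs for 96 hours; 0% = vehicle DMSO and 100% = high DMSO full killing control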
# [18] = growth inhibition of RCMB18 medulloblastoma cells, cell-based, cisplatin and BGB IC40 combos (AID 1671462); conditions: stronger effect = higher value;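 also: cells exposed to compound for four days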
# [19] = growth inhibition of CRL1545 osteosarcoma cells, cell-based, cisplatin and BGB IC20 combos (AID 1671464); conditions: stronger effect = higher value;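 also: cells exposed to compound for 96 hours before readout; 0% = vehicle DMSO and 100% = high DMSO killing control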
# [20] = growth inhibition of DIPG glioma cells, dose response, cell-based, SU-DIPG-IV, MIPE4.0, CellTiter-Glo, qHTS (AID 1347063; cut-off not given, nearly all actives have AC50 up to about 30 µM;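 also: compound exposure lasted 48 hours before the viability readout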); conditions: SU-DIPG-IV viability, CellTiter-Glo ATP luminescence
# [21] = measured here: with BGB IC20 combination, at 0.5 µM
# [22] = measured here: with cisplatin IC20 combination, at 0.5 µM
# [23] = measured here: combination with BGB IC40, at 0.05 µM
# [24] = measured here: combination with cisplatin, at 0.5 µM
# [25] = measured here: combination with cisplatin, at 5 µM
# [26] = measured here: with BGB IC20, at 0.5 µM
# [27] = measured here: with BGB IC20, at 5 µM
# [28] = measured here: with cisplatin IC20, at 0.5 µM
# [29] = measured here: with cisplatin IC20, at 5 µM
# [30] = measured here: BGB combination, at 0.5 µM
# [31] = measured here: BGB combination, at 5 µM
# [32] = measured here: cisplatin combination, at 0.5 µM
# [33] = measured here: cisplatin combination, at 5 µM
# [34] = cisplatin combination, at 0.5 µM
# [35] = measured here: BGB IC40 combination 0.05 uM, at 0.05 µM
# [36] = measured here: BGB IC40 combination, at 0.05 µM
smiles,measurement,setting,value
CC1COc2c(N3CCN(C)CC3)c(F)cc3c(=O)c(C(=O)O)cn1c23 (stereo not given),inclusion score,[1],2
same,survival,[2],10.6 (inactive)
same,inhibition,[3],-6% (inactive)
same,fluorescence ratio (interference),[4],0.9 (inactive)
same,outcome,[5],inactive
same,outcome,[6],inactive
same,outcome,[7],inactive
same,outcome,[8],inactive
same,outcome,[9],inactive
same,outcome,[10],inactive
same,outcome,[11],inactive
same,outcome,[12],inactive
same,inhibition,"[13]; BGB combo, at 5 µM",-21.1% and 5.47% and 15%
same,inhibition,[13]; at 0.5 µM,-45.4% (inactive) and 10.2% (inactive) and 8.6% (inactive)
same,inhibition,"[13]; cisplatin combo, at 5 µM",-32.1% and -5.63% and 10.7%
same,inhibition,[13]; [21],-54.6% and 19.4% and 13%
same,inhibition,[13]; [22],-40.5% and 0.068% and 0.136%
same,inhibition,"[13]; single agent, at 5 µM",-44.6% and 1.17% and 11.7%
same,inhibition,[14]; at 0.5 µM,-39.4% (inactive) and -8.3% (inactive) and 2.79% (inactive)
same,inhibition,[14]; [23],-24.5% and -34% and -2.54%
same,inhibition,[14]; [24],-78.8% and -30% and 23.8%
same,inhibition,[14]; [25],-87.1% and 21.5% and -3.71%
same,inhibition,[15]; at 0.5 µM,-45.9% (inactive) and 3.58% (inactive) and -0.61% (inactive)
same,inhibition,[15]; [26],-68.8% and -8.08% and -9.45%
same,inhibition,[15]; [27],-49.9% and 8% and -6.03%
same,inhibition,[15]; [28],-39.2% and 5.61% and -11.8%
same,inhibition,[15]; [29],-30.4% and 7.76% and -5.54%
same,inhibition,"[15]; single agent, at 5 µM",-34.4% and -4.7% and 18.3%
same,inhibition,[16]; at 0.5 µM,-34.5% (inactive) and -6.74% (inactive) and -3.04% (inactive)
same,inhibition,[16]; [30],-25.6% and -3.95% and -7.27%
same,inhibition,[16]; [31],-17.4% and 1.21% and -4.78%
same,inhibition,[16]; [32],-57.3% and -9.51% and 4.2%
same,inhibition,[16]; [33],-35.2% and 8.53% and -3.87%
same,inhibition,[17]; at 0.5 µM,-33.3% (inactive) and -1.31% (inactive) and 2.04% (inactive)
same,inhibition,[17]; [34],-31.2% and 8.69% and -10.9%
same,inhibition,"[17]; cisplatin combination, at 5 µM",-9.85% and -7.87% and -3.96%
same,inhibition,[17]; [35],-9.27% and 10.9% and 19.9%
same,inhibition,"[17]; single agent, at 5 µM",-20.1% and 7.2% and -8.12%
same,inhibition,[18]; at 0.5 µM,-28.4% (inactive) and -8.12% (inactive) and -0.02% (inactive)
same,inhibition,"[18]; cisplatin combo, at 5 µM",-38.4% and 21.2% and 9.23%
same,inhibition,[18]; [36],-5.79% and 25.7% and 5.62%
same,inhibition,[18]; [24],-28.1% and -3.73% and 27.4%
same,inhibition,"[18]; single agent, at 5 µM",-31.9% and -5.49% and -32%
same,inhibition,[19]; at 0.5 µM,-60% (inactive) and 4.59% (inactive) and -24.8% (inactive)
same,inhibition,[19]; [21],-68.3% and -3.25% and -47.6%
same,inhibition,[19]; [22],-59.4% and 8.51% and -13.4%
same,inhibition,"[19]; single agent, at 0.05 µM",-65.5% and -29.1% and 12%
same,inhibition,"[19]; single agent, at 5 µM",-39.6% and 8.31% and 10.5%
COc1c(N2CCNC(C)C2)c(F)cc2c(=O)c(C(=O)O)cn(C3CC3)c12 (stereo not given),outcome,[5],inactive
same,outcome,[6],inactive
same,outcome,[7],inactive
same,outcome,[20],inactive
same,outcome,[8],inactive
same,outcome,[9],inactive
same,outcome,[10],inactive
same,outcome,[11],inactive
same,inhibition,"[13]; BGB combo, at 5 µM",-39.9% and 9.99%
same,inhibition,[13]; at 0.5 µM,-22% (inactive) and 8.9% (inactive)
same,inhibition,"[13]; cisplatin combo, at 5 µM",-25.7% and 17.8%
same,inhibition,[13]; [21],-19.2% and 9.8%
same,inhibition,[13]; [22],-37.3% and 8.47%
same,inhibition,"[13]; single agent, at 5 µM",-2.12% and 5.9%
same,inhibition,[14]; at 0.5 µM,-13.4% (inactive) and -12.7% (inactive)
same,inhibition,[14]; [23],-24.8% and -10.4%
same,inhibition,[14]; [24],-39.4% and -1.15%
same,inhibition,[14]; [25],-37.1% and -28.2%
same,inhibition,[15]; at 0.5 µM,-28.9% (inactive) and -4.45% (inactive)
same,inhibition,[15]; [26],-22.5% and -1.96%
same,inhibition,[15]; [27],-17.3% and -16.7%
same,inhibition,[15]; [28],-35.1% and -12%
same,inhibition,[15]; [29],-18.3% and -5.81%
same,inhibition,"[15]; single agent, at 5 µM",17.7% and -9.93%
same,inhibition,[16]; at 0.5 µM,-1.19% (inactive) and -2.62% (inactive)
same,inhibition,[16]; [30],3.75% and -2.36%
same,inhibition,[16]; [31],-2.62% and -0.158%
same,inhibition,[16]; [32],-6.86% and -4.47%
same,inhibition,[16]; [33],-18.4% and -9.12%
same,inhibition,[17]; at 0.5 µM,11.1% (inactive) and -2.29% (inactive)
same,inhibition,[17]; [34],-21.4% and -4.21%
same,inhibition,"[17]; cisplatin combination, at 5 µM",-1.24% and -0.514%
same,inhibition,[17]; [35],19.1% and 4.51%
same,inhibition,"[17]; single agent, at 5 µM",-3.66% and 0.545%
same,inhibition,[18]; at 0.5 µM,0.35% (inactive) and 3.27% (inactive)
same,inhibition,"[18]; cisplatin combo, at 5 µM",-46.2% and 7.98%
same,inhibition,[18]; [36],-11.6% and -8.34%
same,inhibition,[18]; [24],-15.6% and 6.4%
same,inhibition,"[18]; single agent, at 5 µM",4.79% and -5.12%
same,inhibition,[19]; at 0.5 µM,-17.5% (inactive) and -1.12% (inactive)
same,inhibition,[19]; [21],-19.9% and -23.9%
same,inhibition,[19]; [22],-18.3% and 8.22%
same,inhibition,"[19]; single agent, at 0.05 µM",-13.6% and 2.79%
same,inhibition,"[19]; single agent, at 5 µM",-53.5% and 15.1%
NS(=O)(=O)c1cc2c(cc1Cl)NCNS2(=O)=O,inclusion score,[1],2
same,survival,[2],7.5 (inactive)
same,inhibition,[3],-1% (inactive)
same,fluorescence ratio (interference),[4],1 (inactive)
same,outcome,[5],inactive
same,outcome,[6],inactive
same,outcome,[7],inactive
same,outcome,[20],inactive
same,outcome,[8],inactive
same,outcome,[9],inactive
same,outcome,[10],inactive
same,outcome,[11],inactive
same,outcome,[12],inactive
